Molecules are shown by their SMILES. Records with an inconclusive call do not appear. Calls of active or inactive are those of the source. Rule for the calls, unless noted: active = hit-call score of the fitted dose curve at least 0.9, where 1 is the maximum; inactive = score below 0.9.

Outcome and AC50 data for 7 compounds are collected here from PubChem BioAssay (EPA / NIEHS).

A short description of experiment [1]: ACEA_ER_80hr: ACEA Biosciences xCELLigence Real-Time Cell Analysis on Estrogen Receptor Agonism for Proliferation (AID 2282667; active = hit-call score of the fitted dose curve at least 0.9, where 1 is the maximum). To be noted: T47D proliferation, impedance (xCELLigence), 80 h. An outline of the steps:
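Real-time electrical impedance tracked growth of the human breast line T47D, with the 80 h post-dosing value used. Dosing spanned eight 1:4 steps down from a 100 uM final top concentration, run in duplicate.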

Experiment [2] is described as follows: ATG_CRE_CIS: Attagene CIS-FACTORIAL HepG2 Assay for human cAMP Responsive Element (CRE) binding protein 3 (AID 2282926). To be noted: HepG2 CRE cis-reporter, Attagene multiplexed mRNA; actives raise or lower the signal. An outline of the steps: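 Human liver HepG2, transient MRTU transfection, 24 h compound exposure. Total RNA → oligo(dT) RT → PCR → 6-FAM primer extension → HpaI cut → CE. Activity called both directions vs DMSO.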

For experiment [3], the target named is CCAAT/enhancer-binding protein beta (Homo sapiens) (UniProt P17676). Nature of the experiment: ATG_C_EBP_CIS: Attagene CIS-FACTORIAL HepG2 Assay for human CCAAT/Enhancer Binding Protein (C/EBP) beta (AID 2282927). The conditions noted are these: HepG2 Attagene cis-factorial transcription factor reporter; actives raise or lower the signal. Put shortly: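 HepG2 transiently transfected with multiplexed reporter units under cis-regulatory promoters reporting endogenous C/EBPb activity. After 24 h exposure, reporter mRNA assayed by RT-PCR, fluorescent labelling, HpaI digestion and capillary electrophoresis; bidirectional fitting versus DMSO.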
CCAAT/enhancer-binding protein beta (Homo sapiens), sequence (P17676 whole entry, looked up): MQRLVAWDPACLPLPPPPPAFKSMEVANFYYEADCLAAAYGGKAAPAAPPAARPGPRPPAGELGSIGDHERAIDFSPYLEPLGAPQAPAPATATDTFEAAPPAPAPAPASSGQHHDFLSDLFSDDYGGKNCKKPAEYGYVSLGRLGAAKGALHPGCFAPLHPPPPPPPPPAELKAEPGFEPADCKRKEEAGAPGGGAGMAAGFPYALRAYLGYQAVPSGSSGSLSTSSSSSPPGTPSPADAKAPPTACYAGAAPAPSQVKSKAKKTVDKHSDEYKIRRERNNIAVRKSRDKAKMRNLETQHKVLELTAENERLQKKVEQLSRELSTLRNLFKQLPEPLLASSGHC

The nature of experiment [4]: ATG_CMV_CIS: Attagene CIS-FACTORIAL HepG2 Assay for human CMV (Internal Marker) (AID 2282928).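 Note: endpoint acts as a background internal control marker rather than a target.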 The conditions noted are these: HepG2 CMV promoter reporter, transcription factor profiling; actives raise or lower the signal. Put shortly: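 Endogenous transcription factor activity read in HepG2 via transfected cis-promoter reporter units. After 24 h dosing, reporter mRNA measured by RT-PCR/capillary electrophoresis; gain or loss of signal fit relative to DMSO.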

Experiment [5] in a line: ATG_DR4_LXR_CIS: Attagene CIS-FACTORIAL HepG2 Assay for human Liver X Receptor (LXR), DR4 submotif (AID 2282929). To be noted: HepG2 Attagene DR4 cis-reporter, mRNA transcription; actives raise or lower the signal. An outline of the steps: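 Fluorescence intensity of labelled reporter cDNA fragments, separated by capillary electrophoresis, gives the signal. HepG2 cells bearing cis-regulated reporter constructs were treated 24 h; activity fitted bidirectionally relative to DMSO negative control.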

For experiment [6], the target named is Aryl hydrocarbon receptor (Homo sapiens) (UniProt P35869). Nature of the experiment: ATG_Ahr_CIS: Attagene CIS-FACTORIAL HepG2 Assay for human Aryl Hydrocarbon Receptor (Ahr) (AID 2282930). To be noted: HepG2 AhR cis-factorial reporter transcription; actives raise or lower the signal. Put shortly: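 HepG2 cells transiently transfected with cis-element-driven multiplexed reporter units; endogenous AhR activity read as reporter mRNA 24 h after dosing, via RT-PCR, 6-FAM labelling, HpaI digestion and capillary electrophoresis. Bidirectional fit relative to DMSO.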
Aryl hydrocarbon receptor (Homo sapiens), sequence (P35869 whole entry, looked up): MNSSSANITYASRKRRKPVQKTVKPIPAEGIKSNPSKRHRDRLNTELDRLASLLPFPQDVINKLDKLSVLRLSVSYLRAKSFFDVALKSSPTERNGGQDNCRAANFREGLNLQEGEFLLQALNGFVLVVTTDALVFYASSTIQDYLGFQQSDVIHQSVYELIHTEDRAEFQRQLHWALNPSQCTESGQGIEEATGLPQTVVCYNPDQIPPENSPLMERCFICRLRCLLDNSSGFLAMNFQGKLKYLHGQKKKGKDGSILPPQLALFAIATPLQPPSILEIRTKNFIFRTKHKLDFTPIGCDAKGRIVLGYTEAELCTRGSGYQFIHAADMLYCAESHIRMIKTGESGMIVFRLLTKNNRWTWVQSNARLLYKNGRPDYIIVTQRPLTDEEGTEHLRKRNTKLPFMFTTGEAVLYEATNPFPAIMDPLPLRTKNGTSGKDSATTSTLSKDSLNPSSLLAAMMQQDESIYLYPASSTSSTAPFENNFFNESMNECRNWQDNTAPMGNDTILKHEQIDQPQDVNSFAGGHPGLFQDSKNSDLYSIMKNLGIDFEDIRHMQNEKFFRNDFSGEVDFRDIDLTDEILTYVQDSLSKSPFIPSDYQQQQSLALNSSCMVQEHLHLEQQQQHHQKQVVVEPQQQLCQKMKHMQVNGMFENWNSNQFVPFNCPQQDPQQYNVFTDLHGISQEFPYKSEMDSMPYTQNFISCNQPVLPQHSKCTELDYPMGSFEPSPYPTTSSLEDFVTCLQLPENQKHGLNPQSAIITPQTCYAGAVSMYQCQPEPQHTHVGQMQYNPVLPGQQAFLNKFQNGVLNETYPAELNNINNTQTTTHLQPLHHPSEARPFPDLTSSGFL

Experiment [7] can be described thus: ATG_AP_1_CIS: Attagene CIS-FACTORIAL HepG2 Assay for human Activator Protein 1 (AP-1) (AID 2282931). The conditions noted are these: HepG2 Attagene cis-factorial AP-1 reporter mRNA; actives raise or lower the signal. Put shortly:
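Multiplexed HepG2 reporter assay, 24 h dosing. mRNA induction detected by RT-PCR plus capillary electrophoresis. Activity fitted in both directions against DMSO.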

A short description of experiment [8]: ATG_AP_2_CIS: Attagene CIS-FACTORIAL HepG2 Assay for human Activator Protein 2 (AP-2) (AID 2282932). To be noted: HepG2 AP-2 cis-reporter, Attagene transcription factor profiling; actives raise or lower the signal. Put shortly:
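HepG2 cells transiently transfected with cis-element reporter units and exposed for 24 h. Reporter mRNA measured by RT-PCR, FAM labelling, HpaI digestion and capillary electrophoresis. Changes in either direction fitted relative to DMSO.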

Experiment [9] can be described thus: ATG_BRE_CIS: Attagene CIS-FACTORIAL HepG2 Assay for human Bone Morphogenetic Protein (BMP) Response Element (BRE) (AID 2282933). To be noted: HepG2 BMP response element reporter, Attagene transcription factor profiling; actives raise or lower the signal. Put shortly:
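HepG2 cells transiently transfected with CIS reporter units (endogenous TF activity, BMP response element), dosed 24 h. Reporter mRNA quantified by RT-PCR, fluorescent labelling and capillary electrophoresis; bidirectional fit vs DMSO baseline.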

The target in experiment [10] is Transcription factor E2F1 (Homo sapiens) (UniProt Q01094). Nature of the experiment: ATG_E2F_CIS: Attagene CIS-FACTORIAL HepG2 Assay for human E2F Transcription Factor 1 (AID 2282935). To be noted: HepG2 Attagene cis-reporter, E2F reporter RNA transcripts; actives raise or lower the signal. An outline of the steps: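 Endogenous E2F1 activity read through cis-promoter reporter units transfected into HepG2. After 24 h compound treatment, reporter mRNA measured by RT-PCR, HpaI digestion and capillary electrophoresis. Bidirectional fit versus DMSO.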
Transcription factor E2F1 (Homo sapiens), sequence (Q01094 whole entry, looked up): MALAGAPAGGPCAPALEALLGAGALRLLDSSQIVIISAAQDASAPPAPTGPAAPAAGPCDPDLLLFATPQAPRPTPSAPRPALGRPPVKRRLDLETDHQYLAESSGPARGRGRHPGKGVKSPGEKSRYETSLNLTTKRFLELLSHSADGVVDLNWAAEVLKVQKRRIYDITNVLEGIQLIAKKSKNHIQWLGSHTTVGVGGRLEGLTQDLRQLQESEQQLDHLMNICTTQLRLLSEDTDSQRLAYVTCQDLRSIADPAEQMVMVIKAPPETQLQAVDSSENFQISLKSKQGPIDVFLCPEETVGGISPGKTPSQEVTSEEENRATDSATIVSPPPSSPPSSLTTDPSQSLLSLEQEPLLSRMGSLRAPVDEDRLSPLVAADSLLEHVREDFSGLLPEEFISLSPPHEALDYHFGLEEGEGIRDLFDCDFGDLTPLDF

Experiment [11] is described as follows: ATG_E_Box_CIS: Attagene CIS-FACTORIAL HepG2 Assay for human Enhancer Box (E-box) (AID 2282936). The conditions noted are these: HepG2 E-box cis-reporter transcription, actives raise or lower the signal. Put shortly:
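HepG2 cells transiently transfected with multiplexed cis-element reporter units, dosed 24 h; reporter mRNA quantified by RT-PCR, 6-FAM labelling, HpaI digestion and capillary electrophoresis. E-box (USF1) signal fitted bidirectionally vs DMSO.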

Experiment [12] in a line: ATG_M_61_CIS: Attagene CIS-FACTORIAL HepG2 Assay for M61 Transcription Factor (Internal Marker) (AID 2282937). The conditions noted are these: HepG2 Attagene CIS-FACTORIAL M61 internal marker reporter; actives raise or lower the signal. Put shortly:
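Endogenous transcription factor activity in HepG2 is read through transiently transfected cis-element reporter units. After 24 h dosing, RNA undergoes reverse transcription, PCR and primer extension with 6-FAM before capillary electrophoresis; DMSO-referenced bidirectional fit.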

Experiment [13] can be described thus: ATG_EGR_CIS: Attagene CIS-FACTORIAL HepG2 Assay for human Early Growth Response 1 (EGR1) (AID 2282938). To be noted: HepG2 Attagene CIS-FACTORIAL EGR reporter mRNA; actives raise or lower the signal. Put shortly:
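Activity is taken as induction or loss of reporter mRNA versus DMSO, fitted bidirectionally. Transcripts from cis-regulated reporter units in transiently transfected HepG2 were measured after 24 h by RT-PCR with capillary electrophoresis.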

Experiment [14] can be described thus: ATG_M_19_CIS: Attagene CIS-FACTORIAL HepG2 Assay for M19 Transcription Factor (Internal Marker) (AID 2282939). The conditions noted are these: HepG2 Attagene CIS-FACTORIAL M19 internal marker reporter; actives raise or lower the signal. An outline of the steps: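 HepG2 cells transiently transfected with cis-regulated multiplexed reporter units, dosed 24 h. Reporter mRNA quantified by RT-PCR and capillary electrophoresis; internal background marker fitted bidirectionally versus DMSO.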

Experiment [15] in a line: ATG_ERE_CIS: Attagene CIS-FACTORIAL HepG2 Assay for Estrogen Response Element (ERE) (AID 2282940). To be noted: HepG2 ERE cis-reporter, Attagene RNA transcript; actives raise or lower the signal. An outline of the steps:
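HepG2 cells transiently transfected with multiplexed cis-element reporter units, measuring endogenous transcription factor activity; ERE reporter mRNA quantified after 24 h exposure by RT-PCR, fluorescent labelling, HpaI digestion and capillary electrophoresis. Bidirectional change versus DMSO.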

A short description of experiment [16]: ATG_Ets_CIS: Attagene CIS-FACTORIAL HepG2 Assay for human Erythroblast Transformation Specific (ETS) (AID 2282941). To be noted: HepG2 ETS cis-reporter transcription, actives raise or lower the signal. Put shortly: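 Steps: transfect HepG2 with multiple reporter units; treat compound 24 h; isolate RNA, DNase-treat, reverse-transcribe; PCR-amplify, label with 6-FAM, digest with HpaI; separate by capillary electrophoresis. Activity fitted both directions versus DMSO.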

Experiment [17] deals with Hepatocyte nuclear factor 3-beta (Homo sapiens) (UniProt Q9Y261). Nature of the experiment: ATG_FoxA2_CIS: Attagene CIS-FACTORIAL HepG2 Assay for human Forkhead box A2 (FOXA2) (AID 2282942). The conditions noted are these: HepG2 cis-reporter transcription factor activity, 24 h; actives raise or lower the signal. An outline of the steps: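 Reporter transcript induction is measured by fluorescence after capillary electrophoresis of RT-PCR products from HepG2 cells exposed 24 h. Cis-regulated reporter units report endogenous factor activity; curves fitted both directions against DMSO.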
Hepatocyte nuclear factor 3-beta (Homo sapiens), sequence (Q9Y261 whole entry, looked up): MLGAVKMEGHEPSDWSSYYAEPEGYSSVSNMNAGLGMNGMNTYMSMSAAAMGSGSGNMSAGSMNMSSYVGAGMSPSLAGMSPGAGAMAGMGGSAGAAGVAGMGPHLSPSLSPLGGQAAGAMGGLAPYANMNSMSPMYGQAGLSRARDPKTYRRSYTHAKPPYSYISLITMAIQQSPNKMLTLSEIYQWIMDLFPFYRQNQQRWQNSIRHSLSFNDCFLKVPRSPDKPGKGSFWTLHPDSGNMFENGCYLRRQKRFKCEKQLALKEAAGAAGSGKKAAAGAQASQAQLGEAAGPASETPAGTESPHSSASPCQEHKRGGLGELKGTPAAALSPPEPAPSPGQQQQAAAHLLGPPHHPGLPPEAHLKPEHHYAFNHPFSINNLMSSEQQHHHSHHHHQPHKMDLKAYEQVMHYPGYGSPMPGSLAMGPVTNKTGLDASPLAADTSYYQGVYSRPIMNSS

A short description of experiment [18]: ATG_FoxO_CIS: Attagene CIS-FACTORIAL HepG2 Assay for human Forkhead box O (FoxO) (AID 2282943). The conditions noted are these: HepG2 Attagene cis-reporter, FoxO element, mRNA; actives raise or lower the signal. Put shortly: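 HepG2 cells transiently transfected with cis-element-driven reporter units report endogenous FoxO activity. After 24 h chemical exposure, reporter mRNA quantified by RT-PCR, fluorescent labeling, HpaI digestion and capillary electrophoresis; bidirectional fit versus DMSO.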

Experiment [19] in a line: ATG_GATA_CIS: Attagene CIS-FACTORIAL HepG2 Assay for human GATA Binding Protein (AID 2282944). To be noted: HepG2 GATA cis-element reporter, Attagene multiplex mRNA; actives raise or lower the signal. Put shortly:
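HepG2 cells transiently transfected with multiplexed cis-element reporter units measure endogenous GATA activity; after 24 h compound exposure, reporter mRNA quantified by RT-PCR and capillary electrophoresis. Changes fitted in both directions vs DMSO.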

`O=C1C=CC(=O)N1c1ccccc1`: the compound was called inactive in [1], in [2], in experiment [3], in experiment [4], in [5] and in experiment [6]. The compound was called inactive in experiment [7], in [8], in experiment [9], in [10], in experiment [11] and in experiment [12]. The result in experiment [13], in experiment [14], in [15], in experiment [16], in experiment [17] and in experiment [18] was inactive. Moreover, the compound was called inactive in [19].
With `CCC(=O)OC(C)c1ccccc1` (configuration not stated), the compound was called inactive in experiment [1], in experiment [2], in experiment [3], in experiment [4], in experiment [5] and in experiment [6]. Besides, the call in [7], in experiment [8], in [9], in experiment [10], in experiment [11] and in experiment [12] was inactive. The call in experiment [13], in experiment [14], in [15], in experiment [16], in experiment [17] and in experiment [18] was inactive. In addition, the compound was called inactive in experiment [19].
For `O=c1[nH]cccc1O`, the outcome in experiment [1], in [2], in experiment [3], in experiment [4], in [5] and in [6] was inactive. Moreover, the call in experiment [7], in [8], in experiment [9], in experiment [10], in experiment [11] and in experiment [12] was inactive. For the same compound, the call in experiment [13], in experiment [15], in experiment [16], in [17], in [18] and in experiment [19] was inactive.
`CCCCOC(=O)C(C)O` (configuration not stated): the compound was called inactive in experiment [1], in experiment [2], in [3], in experiment [4], in experiment [5] and in [6]. In addition, the outcome in [7], in experiment [8], in [9], in experiment [10], in experiment [11] and in experiment [12] was inactive. The outcome in experiment [13], in experiment [14], in experiment [15], in experiment [16], in [17] and in experiment [18] was inactive. Moreover, in [19], the compound was classed as inactive.
The term AC50 denotes the midpoint of the concentration-response curve, whichever way the signal moves. `CCCCCCCC/C=C\CCCCCCCC(=O)OCC(O)CO` (configuration not stated): the result in experiment [1], in [2], in experiment [3], in experiment [4], in experiment [5] and in experiment [6] was inactive. Further, the compound was classed as inactive in experiment [8], in [9], in [10], in experiment [11], in [12] and in experiment [13]. Further, the compound was called inactive in [14], in [15], in experiment [16], in experiment [17], in experiment [18] and in experiment [19]. Further, the AC50 in experiment [7] is 100 µM (active).
Take `O=C(O)CCC(F)(F)C(F)(F)C(F)(F)F`: the compound was called inactive in [1], in experiment [2], in [3], in experiment [4], in experiment [5] and in experiment [6]. The call in [7], in experiment [8], in [9], in [10], in experiment [11] and in experiment [12] was inactive. Further, the compound was called inactive in experiment [13], in [14], in [15], in experiment [16], in experiment [17] and in experiment [18]. Moreover, the outcome in [19] was inactive.
Take `Brc1ccccn1`: the result in experiment [1], in [2], in experiment [3], in [4], in [5] and in experiment [6] was inactive. The result in experiment [7], in experiment [8], in experiment [9], in experiment [10], in [11] and in [12] was inactive. Moreover, the result in experiment [13], in experiment [14], in experiment [15], in experiment [16], in [17] and in experiment [18] was inactive. For the same compound, the result in experiment [19] was inactive.
